Assay results from PubChem BioAssay AID493168 (National Center for Advancing Translational Sciences (NCATS), 2011).
Inconclusive results are not listed. Calls of active or inactive are those of the source. Calls come from the whole dose curve; as a rule, active = well fitted inhibition curve with a large enough effect; inconclusive = small, poorly fitted or top-dose-only effect, or effect the other way; inactive = flat fitted curve, though single readings scatter.

Molecular target: Ubiquitin carboxyl-terminal hydrolase 2 (Homo sapiens) (UniProt O75604)
Sequence (O75604 whole entry, looked up): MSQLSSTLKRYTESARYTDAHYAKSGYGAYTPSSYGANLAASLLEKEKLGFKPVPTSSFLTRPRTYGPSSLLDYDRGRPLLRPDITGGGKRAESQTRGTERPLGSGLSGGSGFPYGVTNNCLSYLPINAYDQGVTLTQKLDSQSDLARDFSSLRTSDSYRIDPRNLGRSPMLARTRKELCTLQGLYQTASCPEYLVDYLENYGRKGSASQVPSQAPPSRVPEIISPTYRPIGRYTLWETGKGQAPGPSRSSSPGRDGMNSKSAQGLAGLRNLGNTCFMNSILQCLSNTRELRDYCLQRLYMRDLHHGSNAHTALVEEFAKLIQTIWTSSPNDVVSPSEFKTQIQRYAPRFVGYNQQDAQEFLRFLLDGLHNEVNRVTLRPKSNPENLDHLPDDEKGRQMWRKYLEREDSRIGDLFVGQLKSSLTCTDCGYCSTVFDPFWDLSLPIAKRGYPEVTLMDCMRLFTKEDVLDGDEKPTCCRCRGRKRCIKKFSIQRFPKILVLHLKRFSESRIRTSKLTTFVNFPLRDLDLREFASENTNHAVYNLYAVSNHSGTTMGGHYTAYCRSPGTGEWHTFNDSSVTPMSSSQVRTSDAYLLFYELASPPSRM
Assay: Confirmation Assay for Inhibitors of Ubiquitin-specific Protease USP2a Using CHOP2 as the Reporter; note: nearly all actives have a fitted effect of over 55% in size
Conditions: USP2 core, Ub-CHOP2 coupled reporter fluorescence; series mostly up to 38.3 µM
Method in brief: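 Ub-CHOP2 cleavage coupled to reporter activation was read by fluorescence after 60 min at RT, with 25 nM final Ub-CHOP2 and substrate. Enzyme (10 nM final USP2 core) first sat 30 min with compound; data were normalized to NEM and fitted to concentration-response curves.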
Potency is the fitted concentration of half-maximal effect.

Potency, active:
O=C(CN1C(=O)/C(=C2\SC(=S)N(CCS(=O)(=O)O)C2=O)c2ccccc21)Nc1cccc(Br)c1 5.21 µM, C#CCOCCOCCOCCNc1nc(N2CCN(C(=O)CCCCCCCCCCNC(=O)Cn3cc(CCCCCN)nn3)CC2)nc(N2CCN(C(=O)CCCCCCCCCCNC(=O)Cn3cc(CCCCCN)nn3)CC2)n1 10.4 µM, CC(C)c1ccc2c(c1)c(SC(C)(C)C)c(CC(C)(C)C(=O)O)n2Cc1ccc(Cl)cc1 6.56 µM

Potency, inactive:
CCCn1c(C)cc(C)c(C#N)c1=O, C=CCn1c(NCc2cc(C)ccc2O)nc2ccccc21, CC(C)C(=O)Nc1ccc(C(=O)N2CCCCCC2)cc1, COC(=O)c1c(O)c2c([nH]c1=O)CCCC2, CCOc1ccc(-c2ccc(/C=C3/C(=N)N4C(C)=CSC4=NC3=O)o2)c([N+](=O)[O-])c1, CC(C)CC(c1nnnn1CC1CCCO1)N1CCN(c2nc3ccccc3s2)CC1 (stereo not given), COc1ccc(OCC(=O)Nc2ccccc2OC)cc1, CCCC(c1nnnn1Cc1ccc(OC)cc1)N1CCC(C(N)=O)CC1 (stereo not given), C/C(CC(=O)N1CCCC1)=N\NC(=O)c1cc2ccccc2cc1O, O=C(NC1CCCCC1)C(c1ccco1)N(C(=O)c1csnn1)c1cccc(F)c1 (stereo not given), COc1ccccc1-c1nnc(SCC(=O)Nc2nc(-c3ccccc3)cs2)n1C, CC(C)n1c(/C=C/[C@H](O)C[C@H](O)CC(=O)O)c(-c2ccc(F)cc2)c2ccccc21, CN(C)C=Nc1ncc2c3ccccc3n(CCN(C)C)c2c1C#N, COc1ccc(NC(=O)C2CC(=O)OC2c2ccccc2)cc1 (stereo not given), Cc1cc(C)c(NC(=O)C[N+](C)(C)CC(O)COc2cccc3ccccc23)c(C)c1 (stereo not given), CCC(CO)Nc1nc(CN2CCCCC2)nc2scc(-c3ccccc3)c12 (stereo not given), Cc1ccc(C(=O)N/C(=C/c2ccco2)C(=O)Nc2cccc(C(=O)O)c2)cc1, O=C(CCc1nc(-c2ccccc2F)no1)NC1CCCCCC1, CSC1=NCCN1C(=O)Cc1ccc(F)cc1, CC(=O)c1ccc(NC(=O)CC(NCCC2=CCCCC2)C(=O)O)cc1 (stereo not given), COc1ccc(-c2csc(N3CCN(C(=O)c4ccco4)CC3)n2)cc1, c1coc(CNc2nc(-c3cccs3)cs2)c1, CC1CC(C)CN(C(=O)CSc2nnc(-c3ccc(Cl)cc3)o2)C1 (stereo not given), CC(=O)C1=C(O)C(=O)N(c2nnn(C)n2)C1c1cccs1 (stereo not given), Cn1c(C(=O)NCCCN2CCN(c3ccccc3F)CC2)cc2c(=O)n(C)c3ccccc3c21, CCCCc1ccc(/C=C2/C(=O)ON=C2c2ccccc2)s1, CCc1sc(/C=C(/C#N)C(N)=S)cc1[N+](=O)[O-], CCCCNC(=O)Nc1ccccc1C(=O)NCc1ccco1, O=S(=O)(c1cc(Cl)ccc1Cl)N1CCNCC1, CC(CN1CCCCC1)OC(=O)c1ccc(Cl)cc1 (stereo not given), Cc1ccccc1OCc1nc2ccccc2c(=O)n1N, CC(C)CC(=O)Nc1cccc(-c2nc3ccccc3o2)c1, COc1ccc(-c2nnn(CC(=O)N3CCOCC3)n2)cc1, C=C(CCC(=O)c1ccccc1)C(=O)c1ccccc1, COc1ccccc1N1C(=O)CC(N2CCc3ccccc32)C1=O (stereo not given), COc1cc(/C=C/C(=O)OCC(=O)NC(=O)NCc2ccco2)ccc1OC(F)F, CNc1nc(OCCNC(=O)Nc2ccccc2)nc(N2CCOCC2)n1
